Laboratory results reported in PubChem BioAssay.

Each compound was assayed on Fibrinogen (Alexa647-labelled) (assay: Alexa647-fibrinogen binding to printed small molecules – biochemical, small-molecule microarray, 635/667 nm fluorescence, artefact control for SMM control-protein annotation, profiling panel (AID 1131;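 also: z-score merges 667 nm fluorescence with per-spot signal-to-noise over triplicate slides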)). Details: fibrinogen-A647 binding fluorescence, higher = more signal.

| Structure (SMILES) | composite z-score |
| --- | --- |
| CCOC(=O)CCN1C(=O)[C@H]2[C@H]3[C@H](O)[C@H](O)CC(=NOC[C@@H](O)COCc4ccco4)[C@@H]3CC[C@H]2C1=O | 0.825 |
| COc1ccc([Si](C)(C)[C@H]2[C@H](CC(=O)N3CCC[C@H]3CO)O[C@@]3(C(=O)N(Cc4cccc(N5C(=O)COc6ccccc65)c4)c4ccccc43)[C@@H]2C)cc1 | -0.07 |
| CC(=O)OC[C@H]1O[C@H](CCON=C(C)CCC(=O)OC[C@H]2O[C@H](C#Cc3ccccc3)C=C[C@@H]2Oc2ccc(C)cc2)C=C[C@@H]1OC(C)=O | 0.185 |
| CCOC(=O)[C@H](CC(C)C)NC(=O)CCC1CC(OC(=O)NCc2cccc3ccccc23)CC2(CCCC(COC(=O)NCCN3CCOCC3)O2)O1 (some centres undefined) | 0.356 |
| CN1C(=O)C2C=CC(C(O)C(c3ccccc3)c3ccccc3)N(NC(=O)OC(C)(C)C)C2C1=O (centres undefined) | 0.973 |
| Cc1cc2c(c(=O)o1)[C@H](O)[C@H]1O[C@H]1C2=O | -0.236 |
| O=C(NN=C1C[C@@H](O)[C@@H](O)[C@@H]2[C@@H]3C(=O)N(c4cccc(Oc5ccccc5)c4)C(=O)[C@@H]3CC[C@@H]12)OCc1ccccc1 | 0.81 |
| COC(=O)C1=CCC(c2cccc(Cl)c2)O1 (centres undefined) | 0.346 |
| NC(=O)NCC#Cc1ccc2c(c1)[C@]1(C(=O)N2)[C@H](c2ccc(O)cc2)N2[C@H](c3ccccc3)[C@H](c3ccccc3)OC(=O)[C@H]2[C@@H]1C(=O)N1CCCCCCC1 | 0.161 |
| CC(C)[C@@H](OCc1ccccc1)[C@H](C)C=NOC[C@@H](C)[C@H](OCc1ccccc1)C(C)C | -0.0745 |
| COc1ccc(O[C@H]2C=C[C@@H](c3ccccc3)O[C@@H]2COC(=O)N2CCCCC2)cc1 | -0.528 |
| CO[C@@H]1COC(=O)CC=C[C@@H](C)[C@H](OC)COC(=O)[C@H](COCc2ccccc2)NC(=O)CC=C[C@H]1C | -1.21 |
| CO[C@@H]1COC(=O)[C@@H]2CCCN2C(=O)[C@@H](C)COC(=O)[C@H](COCc2ccccc2)NC(=O)CC=C[C@H]1C | 0.385 |
| CC(=O)OC[C@H]1O[C@H](CCON=C(C)CCN2CCc3nc(-c4ccccc4)c(-c4ccccc4)cc3C2)C=C[C@@H]1OC(C)=O | 0.476 |
| CCCC[C@@H](O)C1=C(C)C[C@H]2C(=O)N(Cc3ccccc3)C(=O)[C@H]2[C@H]1CO | -0.0897 |
| O=C1[C@H]2[C@H]3[C@H](O)[C@H](O)CC(=NO[C@@H]4O[C@H](CO)[C@@H](O)[C@H](O)[C@H]4O)[C@H]3CC[C@H]2C(=O)N1C1CCCCC1 | 0.402 |
| COC(=O)C1=C(C)[C@@H](O)[C@@H](C)[C@H](c2c(OC)c(OC)c(C)c(OC)c2OC)O1 | -1.27 |
| COc1ccc(-c2ccc3c(n2)CCCN3CC(O)CN2CCCc3nc(C)c(C)cc32)cc1 (centres undefined) | 0.733 |
| CC(C)(C)OC(=O)CC[C@]1(C(=O)NCc2ccccc2)N=C(c2ccc(OCCCO)cc2)O[C@H]1c1ccccc1 | 0.983 |
| CC(=O)OC[C@H]1O[C@H](C#CCCCc2ccccc2)C=C[C@@H]1OC(C)=O | 0.735 |
| CS(=O)(=O)CCOC(=O)C1=CC(CCCO)=CC(c2cccs2)N(Cc2cccc(OC(F)(F)F)c2)C=C1C(=O)OCCS(C)(=O)=O (centres undefined) | 0.579 |
| NCCCCCNC(=O)[C@@H]1C[C@@H]2C(=O)N3CCC[C@H]3C(=O)N2[C@@H]1c1cccc(OCCO)c1 | 0.974 |
| CC(C)=C1C(=O)C(c2ccccc2)=C2CN3C(=O)N(CCc4ccccc4)C(=O)[C@]3(Cc3ccc(F)cc3)[C@H]21 | -1.43 |
| COc1ccc(COC(=O)NN=C2C[C@@H](O)[C@@H](O)[C@@H]3[C@@H]4C(=O)N(Cc5ccc6c(c5)OCO6)C(=O)[C@@H]4CC[C@@H]23)cc1 | 0.144 |
| CCOC(=O)C[C@H]1[C@H](OC(=O)c2ccc(C(=O)c3ccccc3)cc2)[C@@H](NC(=O)c2ccc(-c3ccccc3)cc2)c2cc(OCCCO)ccc2N1C(=O)c1ccc2ccccc2n1 | 0.873 |
| C[C@@H]1CC[C@H]2C(=O)O[C@H](COc3ccc(C(C)(C)C)cc3)CN2[C@H]1c1ccc(Br)cc1 | 0.54 |
| CC(C)CON=C1C[C@@H](O)[C@@H](O)[C@@H]2[C@@H]3C(=O)N([C@@H](C)c4ccccc4)C(=O)[C@@H]3CC[C@H]12 | 0.951 |
| O=C1CCCC=C1C(O)CCOCc1ccccc1 (centres undefined) | -1 |
| CCc1cccc(NC(=O)O[C@H]2[C@H](OC(=O)Nc3ccc4c(c3)OCO4)[C@@H](OC(=O)Nc3ccc4c(c3)OCO4)[C@@H](OC)O[C@@H]2CO)c1 | 0.992 |
